# Data published in PubChem BioAssay (EPA / NIEHS).
# The source made the active and inactive calls. Rule for the calls: active = hit-call score of the fitted dose curve at least 0.9, where 1 is the maximum; inactive = score below 0.9.
# Read-out: solute carrier (SLC10A1), SLC10A1 (gene 6554)
# Test: LTEA_HepaRG_SLC10A1: Life Technologies and Expression Analysis (LTEA) Assay for solute carrier (SLC10A1) using HepaRG (AID 2283657)
# Conditions: mRNA level, 48 h; actives raise or lower the signal
# Description: LTEA_HepaRG is a cell based, multiplexed-readout assay that uses HepaRG, a human liver cell line, with measurements taken at 48 hours after chemical dosing on a 96-well plate.LTEA_HepaRG_SLC10A1 is one of 102 assay component(s) measured in the LTEA HepaRG cell culture assay. It is a marker of NR mediated transport.Data from the assay component LTEA_HepaRG_SLC10A1 was analyzed into 1 endpoint. This assay endpoint, LTEA_HepaRG_SLC10A1, was analyzed with bidirectional fitting relative to DMSO as the negative control and baseline of activity. Using a type of inducible reporter, measures of mRNA induction for gain or loss-of-signal activity can be used to understand regulation of transcription factor activity. To generalize the intended target to other relatable targets, this assay endpoint is annotated to the transporter intended target family, where the subfamily is sodium/bile acid cotransporter.
# A total of 1060 chemcials from the ToxCast library were tested in eight-point concentration-response experiments. Cell culture and cytotoxicity assays were conducted at Thermo Fisher Scientific's Custom Services facility (Madison, WI). A single lot of human HepaRG cells (Thermo Fisher Scientific, Frederick, MD) was used for the cell culture experiments. 96-well format collagen type I coated plates of human HepaRG cells were prepared using established methods. Briefly, cryopreserved HepaRG cells were thawed, plated at a density of approximately 100,000 cells/well in HepaRG Thaw, Plate, and General Purpose media (HPRG770, Thermo Fisher Scientific), and incubated for 48 hours. 0.5% DMSO was selected as vehicle control to balance the requisite need of DMSO in HepaRG cultures to maintain differentiation (for example, baseline metabolism, proportions of hepatocytes vs. cholangiocytes), while enabling further hepatic receptor pathway activation (for example, PXR and CAR) in response to chemical exposure. 48 hours after plating, the culture medium was replaced with HepaRG Serum-Free Incudtion Media. Cells were exposed to each test chemical in duplicate and maintained in CO2 incubators for another 48 hours. Chemical plates were thawed to room temperature and 200x concentrations of treatment groups were prepared. 8-point conentration-reponse curves were made with the highest exposure at 100 uM, followed by half-log dilutions, all in 0.5% DMSO. Each test plate contained variouse controls, induction positive controls (1mM phenobarbital), cytotoxicity positive controls ([…] aflatoxin B1), vehicle controls (0.5% DMSO), and total lysis controls (0.5% DMSO). Cell morphology images were taken using an Essen IncuCyte FLR automated microscope, with six 96-well plates imaged in about 24 minutes. Images were captured and exported and JPEG files. Spent culture media was transfered to black-well plates for the LDH assay, and remaining media was sorted at -80 C for later use. Cells were treated with RLT buffer and frozen until shipped for gene expression analysis. Total RNA was isolated from the cell suspension in 75 uL of Buffer RLT (Qiagen, Germantown, MD 20874) by Quintiles/Expression Analysis (Durham, NC) using a custom isolation procedure. Total RNA from each plate well was transferred to a preamplification plate. Fluidigm's 96.96 Dynamic ArrayTM (Fluidigm, Amsterdam, the Netherlands) technology was used for gene expression analyses by quantitative reverse transcription polymerase chain reaction (qRT-PCR, performed by Quintiles/Expression Analysis, Durham, NC)89. Standard TaqManTM Assays (Applied Biosystems/ThermoFisher Scientific, Foster City, CA) were used to assess the expression of 93 genes selected based on their selectivity and sensitivity to important hepatic receptors known to be modulated by environmental chemicals; importance in human hepatocyte functionality; and hepatotoxicity. […]
SMILES,outcome,AC50
O=C1c2ccccc2C(=O)N1SC(Cl)(Cl)Cl,inactive,–
CCCN(CCC)c1c([N+](=O)[O-])cc(C(F)(F)F)cc1[N+](=O)[O-],inactive,–
Cc1[nH]c(=O)n(C(C)(C)C)c(=O)c1Cl,–,50 µM (active)
CN1CSC(=S)N(C)C1,inactive,–
CC1(C)C(C=C(Cl)Cl)C1C(=O)OC(C#N)c1ccc(F)c(Oc2ccccc2)c1 (stereo not given),–,50 µM (active)
CCCN(CCOc1c(Cl)cc(Cl)cc1Cl)C(=O)n1ccnc1,–,35.9 µM (active)
CCC(C)Nc1c([N+](=O)[O-])cc(C(C)(C)C)cc1[N+](=O)[O-] (stereo not given),–,72.9 µM (active)
CCOC1Oc2ccc(OS(C)(=O)=O)cc2C1(C)C (stereo not given),–,84.8 µM (active)
N#Cc1c(Cl)c(Cl)c(Cl)c(C#N)c1Cl,–,27.8 µM (active)
ClC1C(Cl)C(Cl)C(Cl)C(Cl)C1Cl (stereo not given),inactive,–
